Screening data as filed in PubChem.
PfHsp40 rescue: rescue of PfHsp40-mediated yeast toxicity; AID 504582; growth rescue, % at 12.5 µM; 340,000 tested, 0.68% active; S. cerevisiae expressing PfHsp40, growth rescue, ATP luminescence; in the data active = growth rescue above about 28%, passing the limit was not always enough;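 also: yeast W303a lacking pdr1 and pdr3 grown in galactose medium; growth measured after three days at 30 °C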
Yp Topo-I inh: inhibitors of Yersinia pestis topoisomerase I | activity, % at 10 µM | 360,000 tested, 0.064% active | Y. pestis Topo-I cleavage product accumulation, plate reader; in the data active = activity above about 50%, passing the limit was not always enough
FadD28 FP inh: M. tuberculosis FadD28 bisubstrate binding inhibition; AID 588549; 360,000 tested, 0.22% active; FadD28 bisubstrate probe binding, fluorescence polarization; inhibition, % at 12.5 µM; in the data active = inhibition above about 8.5%, passing the limit was not always enough
PrP UTR inh: suppresses PrP 5' UTR mRNA reporter expression | 340,000 tested, 0.35% active | inhibition, % (concentration not given with the values) | cell-based PrP 5' UTR mRNA reporter, plate reader; in the data active = inhibition above about 52%
BioA inh: inhibitors of Mycobacterium tuberculosis BioA enzyme; purified M. tuberculosis BioA enzyme, plate reader; inhibition, % at 9.99 µM; 360,000 tested, 0.096% active; in the data active = inhibition above about 40%
TcdB GH inh: TcdB glycohydrolase inhibition. P18177. TcdB glycohydrolase enzymatic assay, plate reader. inhibition, % at 9.99 µM. 350,000 tested, 0.24% active. AID 652162; in the data active = inhibition above about 10%
A number is an active result; 0 = inactive; - = not tested or not shown; ! = a repeat was not active. The list is not random: actives were taken first. Their share in the collection is about 1.2%.

SMILES	PfHsp40 rescue	Yp Topo-I inh	FadD28 FP inh	PrP UTR inh	BioA inh	TcdB GH inh
COc1ccc(-c2cn3cc(C)ccc3n2)cc1F	0	0	0	0	0	20
COc1ccc2c3c(n(C)c2c1)[C@H](CO)N(C)CC31CN(S(=O)(=O)c2cccc(F)c2)C1	-	-	-	-	-	0
CCCC(=O)Nc1ccc2c(c1)C(=O)N(C)[C@H]1CC[C@H](CC(=O)N3CCc4ccccc4C3)O[C@H]1CO2	-	-	-	-	0	-
CC(C)NC(=O)N(C)C[C@H]1Oc2cc(C#C[C@@H](C)O)ccc2S(=O)(=O)N([C@@H](C)CO)C[C@@H]1C	-	-	-	-	0	0
CC=Cc1ccc2n(c1=O)C[C@@H]1[C@@H](CO)[C@H](C(=O)NCC(F)(F)F)[C@H]2N1C(=O)C1CCCC1 (mixture of isomers)	-	-	-	-	-	0
C[C@@H]1CN([C@H](C)CO)C(=O)c2cc(NC(=O)Nc3ccc(C(F)(F)F)cc3)ccc2O[C@H]1CN(C)S(=O)(=O)c1cccs1	0	0	21	0	0	0
CCCSc1ccc([C@@H]2[C@@H]3C(=O)N(C)C(=O)[C@@H]3[C@]3(C(=O)OC)CCCN23)cc1OC	63	0	0	0	0	0
O=C(O)c1cccc2nc3ccccc3nc12	48	0	0	0	0	0
CCOC(=O)c1ccc(NC(=O)Cn2ncc(Cl)c(Cl)c2=O)cc1	34	0	0	0	-	0
COc1ccc(N/N=C(\C#N)C(=N)SCc2ccccc2)cc1	209	0	0	0	-	0
Cc1ccc(C(=O)Nc2ncc3c(n2)CC(c2ccco2)CC3=O)cc1 (stereo not given)	0	0	0	0	-	-
[O-][n+]1ccccc1/C=C/c1ccccc1	0	0	0	0	-	0
CC(=O)N1CC[C@@H]2[C@@H](CO)Nc3ccc(-c4ccccc4)cc3[C@@H]21	-	-	-	-	0	11
Cc1ccc(-c2csc(NS(=O)(=O)c3cccc(F)c3)n2)o1	0	0	16.1	0	0	0
C[C@H](CO)N1C[C@H](C)[C@H](CN(C)C(=O)Nc2ccc(F)cc2)Oc2c(NC(=O)NC3CCCCC3)cccc2C1=O	-	-	-	-	0	0
C[C@H](CO)N1C[C@H](C)[C@H](CN(C)C(=O)c2ccc(F)cc2)OCc2ccccc2-c2c(n(C)c3ccccc23)C1=O	-	-	-	-	0	0
CCC(=O)NC(c1cccs1)c1ccc2cccnc2c1O (stereo not given)	0	0	0	0	-	0
C=C(C)COc1ccc(-c2[nH]ncc2-c2ccccc2)c(O)c1	519	0	0	0	0	-
Cc1ccc(CNC(=O)CCn2cc(-c3ccc(C)cc3)nc2CCN)cc1	40	0	0	0	0	0
CC(OC(=O)[C@@H](NC(=O)OCc1ccccc1)C(C)C)C(=O)Nc1ccc(N2CCOCC2)cc1 (stereo not given in full)	0	0	0	0	0	10.8
COc1ccc(S(=O)(=O)NC2CC3CCC2C3)cc1 (stereo not given)	95.0	0	0	0	0	0
CC(C)COc1ccc(CNC(=S)NCc2ccccc2)cc1	51.4	0	0	0	0	-
CCNC(=O)C[C@H]1CC[C@@H]2[C@H](COc3ccc(NC(=O)Nc4ccc(F)cc4)cc3C(=O)N2C)O1	-	-	-	-	0	0
Oc1ccc(CNc2ccccc2F)c2cccnc12	39	0	0	0	0	0
C[C@H](CO)N1C[C@H](C)[C@@H](CN(C)C(=O)Nc2ccc(C(F)(F)F)cc2)Oc2c(NS(=O)(=O)c3ccccc3)cccc2C1=O	0	0	0	0	0	10!
SMILES	PfHsp40 rescue	Yp Topo-I inh	FadD28 FP inh	PrP UTR inh	BioA inh	TcdB GH inh
C/C(=N\Nc1ccc([N+](=O)[O-])cc1)c1ccco1	64.2	0	0	0	-	0
O=C(O)c1ccccc1N/N=C\c1ccnc2ccccc12	0	0	11	0	-	-
CN(c1ccccc1)c1nc(N2CCCC2)nc(-n2ccnc2)n1	393	0	0	0	0	-
CCCCOc1ccc2c(c1)C(=O)c1cc(O)ccc1-2	284	0	0	0	-	0
O=C1NC[C@H](Cc2ccccc2)N(CCc2cc(C(F)(F)F)cc(C(F)(F)F)c2)C1=O	-	-	-	-	-	0
Cc1cc2nc3ccc(=[N+](C)C)cc-3sc2cc1N	0	419.5	0	0	-	-
Cc1cccc(OP(=O)(NCc2ccccc2)Oc2cccc(C)c2)c1	118	0	0	0	0	0
O=C(C[C@@H]1C=C[C@H](NC(=O)CN2CCOCC2)[C@@H](CO)O1)NC1CCCCC1	-	-	-	-	0	0
O=C(COc1ccc(Br)cc1)Nc1ccccc1N1CCCC1	0	0	0	0	-	0
COc1ccc(NC(=O)N[C@@H]2CC[C@H](CCNS(=O)(=O)c3cccc(Cl)c3)O[C@@H]2CO)cc1	-	-	-	-	0	0
O=C(c1cccs1)c1coc2ccc(O)cc12	48	0	0	0	0	-
COc1ccc(S(=O)(=O)N2C[C@H](O)COC[C@H]3O[C@@H](CC(=O)NCCN4CCCCC4)CC[C@@H]32)cc1	-	-	-	-	0	0
COc1ccc2c(c1)C(NC(C)=O)CCc1cc(OC)c(OC)c(OC)c1-2 (stereo not given)	0	0	0	0	-	0
Cc1cccc(CCNC(=O)CN(C)S(=O)(=O)c2cnc[nH]2)c1	70.3	0	0	0	0	-
CCOC(=O)c1c(N2C(=O)CC(Sc3ccccc3C(=O)O)C2=O)sc2c1CCCC2 (stereo not given)	41	0	0	0	-	0
CN1c2ccccc2C(O)=C(C(=O)Nc2ccccc2)S1(=O)=O	0	0	0	0	0	-
C[C@@H]1CN([C@@H](C)CO)C(=O)c2cccc(NS(=O)(=O)c3cn(C)cn3)c2O[C@@H]1CN(C)C(=O)Nc1cccc2ccccc12	-	-	-	-	0	0
COc1ccc(NC(=O)Nc2ccc3c(c2)C(=O)N([C@@H](C)CO)C[C@H](C)[C@@H](CN(C)Cc2ccc(C(F)(F)F)cc2)O3)cc1	-	-	-	-	0	0
O=C1NC[C@@H](Cc2cccc3ccccc23)N(CCc2cc(C(F)(F)F)cc(C(F)(F)F)c2)C1=O	44	0	0	0	0	0
CCc1noc(C)c1C(=O)Nc1cc(S(=O)(=O)N2CCOCC2)ccc1OC(C)C	0	0	16	0	0	0
CN(C)S(=O)(=O)Oc1cccc(C(=O)Nc2ccc(Cl)cc2)c1	353	0	0	0	0	-
CCN1CCN(Cc2ccc(NC(=O)c3ccc(C)c(NC(=O)c4ccc5n[nH]nc5c4)c3)cc2C(F)(F)F)CC1	0	0	0	0	0	0
Cc1cccc(CS(=O)(=O)c2nnc([C@H](Cc3ccccc3)NC(=O)OC(C)(C)C)o2)c1	373.4	0	0	-	0	-
CC(=O)C(Sc1nccc(-c2cccs2)n1)C(C)=O	0	0	0	0	0	15
O=C(COc1c(Cl)cccc1Cl)Nc1ccccc1N1CCCC1	0	54	0	0	0	0
COc1ccc2c3c([nH]c2c1)[C@@H](CO)N(Cc1ccccc1)CC31CCN(C(=O)Nc2cccc(F)c2)CC1	-	-	-	-	-	0
CN(C)c1ccc(/C=C/c2ccc3ccccc3[n+]2C)cc1	52.6	0	0	0	0	-
COC(=O)c1ccc2c(c1)C(NC(C)=O)CCc1cc(OC)c(OC)c(OC)c1-2 (stereo not given)	0	0	0	0	-	0
CC=Cc1ccc2n(c1=O)C[C@@H]1[C@@H](CO)[C@H](C(=O)N[C@@H](C)c3ccccc3)N(C)[C@H]21 (mixture of isomers)	-	-	-	-	0	0
CCOc1cc(N2CCOCC2)c(OCC)cc1NC(=O)COC(=O)c1cc(C)cc(C)c1	0	0	0	0	-	0
